Results on 39 compounds are retold here after PubChem BioAssay (NCI).

Where “and” joins values, the source holds several entries; their conditions need not be identical. Equal entries are not always repeated. This is part of a sample that, as a whole, favours compounds with a hit. Of some 83,000 tested, about 20% had one in any assay.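 Percent growth is the endpoint: 0 to 100 indicates growth inhibition (40 means 60% inhibition), 0 means no net growth, and negative values indicate cell death.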 Values without a mark were called inactive. Calls of active or inactive are those of the source. The calls were made as follows: active = growth percent below 10; inactive = the rest.

This assay has as its system MDA-MB-468 breast. In words: NCI-60 one-dose screen, 48 h (100 = growth as untreated, 0 = no growth, -100 = all killed). As to conditions: 10 µM unless noted.
`COc1ccc(-c2nc3cc(Cl)c(Cl)cc3n2CC(=O)N=Nc2c(O)[nH]c3ccc(Br)cc23)cc1`: the growth was -71% (active).

Consider `c1ccc2c(c1)OC1OC2Oc2ccccc21`, for which the growth was 97.5%.

Turning to `O=c1oc2ccc(Cl)cc2cc1-c1cs/c(=N/N=C\c2ccc(Cl)cc2)n1/N=C/c1ccc(Cl)cc1`, the growth was 114%.

On to `CCOC(=O)C1=C(Nc2ccc(Br)cc2)C(=O)N(CC)C1`, for which the growth was 101%.

Turning to `Cc1ccc(S(=O)(=O)OCCN(CCOS(=O)(=O)c2ccc(C)cc2)c2c[nH]c(=O)[nH]c2=O)cc1`, the growth was 98.5%.

`CC(=O)/C(C)=N\OC(=O)Nc1ccccc1`: the growth is 114%.

For the compound `Nc1nc(Nc2ccc(OCc3cccc(F)c3)cc2)c2c(n1)[nH]c1ccc(O)cc12`, the growth is -17.2% (active).

Take `COc1cccc(C(=O)NC(c2ccc(C)cc2)c2cc(Cl)c3cccnc3c2O)c1` (centres undefined): the growth is -8.72% (active).

For `Cc1[nH]c(/C=C2\C(=O)Nc3ccc(F)cc32)c(C)c1C(=O)NC[C@H](O)CN1CCOCC1`, the growth was 114%.

In the case of `O=C(CSc1nc2ccc([N+](=O)[O-])cc2[nH]1)Nc1ccc(F)cc1`, the growth was 22.3%.

For `N#C/C(=C\c1ccc(-c2ccc(Cl)cc2)o1)C(=O)Nc1ncc(Cc2ccc(Cl)cc2)s1`, the growth was 77.9%.

For the compound `Cc1cc(Cl)nc(N(CCNc2ccnc3cc(Cl)ccc23)Cc2ccccn2)n1`, the growth was 3.86% (active).

With `c1ccc2[nH]c(-c3ccc(-c4nccc5c4[nH]c4ccccc45)cc3)nc2c1`, the growth is 44.8%.

As for `CCN1CCN(C(=O)[C@]23CCC(C)(C)C[C@H]2C2=CC[C@@H]4[C@@]5(C)CC/C(=N/O)C(C)(C)[C@@H]5CC[C@@]4(C)[C@]2(C)CC3)CC1`, the growth was 47%.

As to `COc1ccc(C(=O)/C=C/c2cn(Cc3ccc(Cl)cc3)c3ccccc23)cc1`, the growth was -28.2% (active).

On to `COc1cc(/C=C/C(=O)c2ccc(N3CCN(C)CC3)cc2)ccc1F`, for which the growth was 35%.

In the case of `CCC(CC)C(=O)OC(C)COc1ccc(C(C)(C)C)cc1` (centres undefined), the growth was 94.6%.

Turning to `Cc1cc(C(C)(CC(C)C)c2ccc(O)c(C)c2)ccc1O`, the growth was 103%.

Take `COc1ccc(/C(=N/O)c2cc(F)c(F)c(OC)c2F)cc1O`: the growth is 18.4%.

Consider `CCN(c1cc(-c2ccc(CN3CCC(/C=C/S(=O)(=O)c4ccccc4)CC3)cc2)cc(C(=O)NCc2c(C)cc(C)[nH]c2=O)c1C)C1CCOCC1`, for which the growth is 55.9%.

For `COc1cc(Cc2cc(-c3ccc(Cl)cc3)n[nH]c2=O)ccc1O`, the growth is 73.9%.

`C/C(=N\Nc1cc(C)c2cc(C)ccc2n1)c1ccccn1`: the growth was -69% (active).

On to `Cc1ccc(NC(=O)c2ccc(CN3CCN(C)CC3)cc2)cc1Nc1nccc(-c2cccnc2)n1`, for which the growth was 70.9% and 73.4%.

Turning to `COc1cc2nc3cc([N+](=O)[O-])ccc3c(NCCCNCCO)c2cc1OC`, the growth is -49.4% (active).

Consider `COc1cc(CNC(=O)/C=C/C=C/c2ccc3c(c2)OCO3)ccc1OCc1cn(-c2ccc(Cl)c(Cl)c2)nn1`, for which the growth was -68.1% (active).

For `Nc1nccc(OCCO)n1`, the growth is 107%.

Consider `COc1ccc2c(c1)c(-c1noc(C(=O)c3cn(C)c4ccc(Br)cc34)n1)cn2C`, for which the growth is 120%.

In the case of `COc1cc2cc(Oc3ccc(NC(=O)Nc4ccc(Cl)c(C(F)(F)F)c4)cc3)c(C)nc2cc1OC`, the growth was -42.7% (active).

Turning to `CCCCNc1ccc(C#N)c(OCCN(CC)CC)c1`, the growth was 90.1%.

On to `CN(C)Cc1ccc(NC(=O)c2cncc(C#Cc3cnc(N)c4ncccc34)c2)cc1F`, for which the growth was 72.3%.

On to `COc1cc(C(=O)/C=C/c2cn(-c3ccccc3)nc2-c2cccc(Nc3ccnc4cc(Cl)ccc34)c2)cc(OC)c1OC`, for which the growth is 71.7%.

As for `CC1(C)CC[C@]2(C(=O)NCCNCCN)CC[C@]3(C)C(=CC[C@@H]4[C@@]5(C)CCC(=O)C(C)(C)[C@@H]5CC[C@]43C)[C@@H]2C1`, the growth is -67% (active).

For `CCCCOc1ncnc2nc[nH]c12`, the growth is 98.5%.

Regarding `CN(C)CCCNCc1ccc(-c2ccc(F)c(Cl)c2)o1`, the growth was -66.3% (active).

`C1CNC(C2=NCCN2)=N1`: the growth is -26.9% (active).

Turning to `CCOC(=O)c1c(-c2ccc(O)cc2)c(C#N)c2c(C#N)c(N)nn2c1N`, the growth was 35.2%.

With `CCCn1nc(-c2ccccc2)c2c(-c3ccccc3)onc2c1=O`, the growth is 43.6%.

Regarding `CC(C)/C=C/CC[C@](C)(O)[C@H]1CC[C@]2(C)[C@@H]1CC[C@@H]1[C@@]3(C)C/C(=C/c4cccc(C(F)(F)F)c4)C(=O)C(C)(C)[C@@H]3CC[C@]12C`, the growth is 104%.

For the compound `CN1CCN(CCOc2ccc(-c3cnc4c(-c5ccccc5F)cnn4c3)cc2)CC1`, the growth was 45.6%.
